# Screens from PubChem.
# Shown are actives, neighbours in structure and some others; about 3.4% of the full set was active somewhere.
# AmpC no deterg: AmpC beta-lactamase inhibition without detergent; P00811; AmpC nitrocefin hydrolysis, absorbance 480 nm, 0.0001% Triton; Potency, µM (series often up to 57.1 µM), inactives show at the top dose activity change, negative = inhibition, most hits filed as inhibitors; hit rate 0.52% among 330,000;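 note: plate controls were no compound for no effect and no enzyme for full effect; nearly all actives have a fitted effect of over 20% in size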
# Target sequence (P00811 whole entry, looked up): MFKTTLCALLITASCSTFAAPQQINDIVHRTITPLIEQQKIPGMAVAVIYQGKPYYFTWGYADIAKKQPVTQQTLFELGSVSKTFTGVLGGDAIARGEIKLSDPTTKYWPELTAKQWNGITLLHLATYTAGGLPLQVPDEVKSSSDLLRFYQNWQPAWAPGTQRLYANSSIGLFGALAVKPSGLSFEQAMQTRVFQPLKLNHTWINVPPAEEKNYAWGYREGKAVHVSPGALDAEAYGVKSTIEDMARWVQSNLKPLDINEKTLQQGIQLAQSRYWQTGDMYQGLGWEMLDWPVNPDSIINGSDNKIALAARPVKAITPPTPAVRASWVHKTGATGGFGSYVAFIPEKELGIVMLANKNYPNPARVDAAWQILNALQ
#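 20 mM phosphate pH 7.0 + 0.01% (detergent screen) or 0.0001% Triton X-100; 5.3 nM AmpC reagent; cpd preinc 15 min RT; nitrocefin (800 uM stock) to start; A480 q20 s × 4 min; Activity was normalised to no-enzyme and no-compound control wells.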
# Sm TGR block: blocks Schistosoma mansoni thioredoxin glutathione reductase | hit rate 3% among 360,000 | Potency, µM (doses to about 114 µM), for the others: at the highest dose activity change, negative = inhibition, most hits filed as inhibitors | purified TGR, DTNB reduction, TNB absorbance 405 nm | Q962Y6; note: nearly all actives have a fitted effect of over 60% in size
#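 First, TGR (20 nM dispensed) and NADPH were mixed with compound. Second, a 15 min room-temperature incubation followed. Third, further NADPH and then DTNB were added to start the reaction. Finally, TNB absorbance was monitored kinetically.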
# Giardia FBPA inh: inhibitors of Giardia lamblia fructose-1,6-bisphosphate aldolase | Potency, µM (doses to about 59.6 µM), inactives show at the highest dose activity, negative = inhibition, usual class: inhibitors | hit rate 0.71% among 290,000 | purified Giardia FBPA | AID 2451 | A8B2U2; note: nearly all actives have a fitted effect of over 55% in size
# Target sequence (A8B2U2 whole entry, looked up): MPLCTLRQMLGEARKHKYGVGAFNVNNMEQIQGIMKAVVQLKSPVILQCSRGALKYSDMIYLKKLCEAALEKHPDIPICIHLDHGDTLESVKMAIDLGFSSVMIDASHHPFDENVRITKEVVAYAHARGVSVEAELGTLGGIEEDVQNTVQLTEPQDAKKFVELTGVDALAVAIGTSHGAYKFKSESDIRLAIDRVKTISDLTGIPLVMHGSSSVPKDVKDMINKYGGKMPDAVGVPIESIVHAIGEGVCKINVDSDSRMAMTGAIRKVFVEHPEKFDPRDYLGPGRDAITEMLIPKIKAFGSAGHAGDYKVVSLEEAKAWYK
#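 40 nM FBPA preincubated 10 min at RT with compound (up to 57.5 uM final), then substrate plus GAPDH/TPI/NAD/arsenate coupling and diaphorase/resazurin added. Fluorescence read after 20 min at RT, 525/598 nm.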
# RE007 growth inh: less growth of the S. pombe RE007 Vpr strain. hit rate 0.21% among 360,000. Potency, µM (series often up to 92.2 µM), without a hit: at the highest dose activity change, negative = less growth, hits mostly inhibitors. S. pombe RE007 Vpr strain, BacTiter-Glo ATP luminescence, 24 h. AID 651644; active = well fitted falling curve with a large enough effect; inconclusive = small, poorly fitted or top-dose-only effect; inactive = no such curve, though single readings can be large or run the other way; note: nearly all actives have a fitted effect of over 50% in size
#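 Fission yeast RE007 carrying one integrated HIV-1 vpr copy, seeded at OD 0.01 in PMG+AL medium with 23 nL pinned compound. Grown 24 h at 30 degrees; viability read by BacTiter-Glo luminescence after 5 min.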
# AmpC inh detg: AmpC beta-lactamase inhibition with detergent present; P00811; AmpC hydrolysis of nitrocefin, absorbance 480 nm, 0.01% Triton; Potency, µM (titrated, usually from 114 µM), for the others: at the highest dose activity change, negative = inhibition, hits mostly inhibitors; hit rate 0.041% among 370,000; AID 485294;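 note: 0% = no-compound wells and -100% = no-enzyme wells; nearly all actives have a fitted effect of over 25% in size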
#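 20 mM phosphate pH 7.0 + 0.01% (detergent screen) or 0.0001% Triton X-100; 5.3 nM AmpC reagent; cpd preinc 15 min RT; nitrocefin (800 uM stock) to start; A480 q20 s × 4 min; Activity was normalised to no-enzyme and no-compound control wells.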
# * hit, by the source's call; ? = inconclusive; nt = no result given; [ ] = another dose, or the depositor's remark. Unless noted, calls come from the whole dose curve; as a rule, active = well fitted curve in the direction sought with a large enough effect; inconclusive = small, poorly fitted or top-dose-only effect, or another doubt; inactive = no such curve, though single readings can be large; an effect the other way counts as inactive or inconclusive. Unless noted, % is set by controls: 0 for no effect and ±100 for the full control effect; potency is the fitted concentration of half-maximal effect.
SMILES,AmpC no deterg,Sm TGR block,Giardia FBPA inh,RE007 growth inh,AmpC inh detg
O=C1CC(c2ccc(O)c(O)c2)Oc2c1ccc(O)c2O (centres undefined),-46%,56µM*,?,4%,-5%
CN1c2ccccc2C(C)(C)[C@]12C=Cc1cc(O)ccc1O2,-34%,-30%,-23%,11%,-6%
CCc1nc2ccc(C(=O)N3CCN(c4ccccc4)CC3)cc2nc1CC,127%,8%,nt,8%,1%
O=C(O)CCn1cc(C=C2C(=O)NC(=S)NC2=O)c(-c2ccccc2)n1,2%,79µM*,-24%,6%,-7%
Oc1ccc2c(c1)C1CCCC1(N1CCOCC1)O2 (centres undefined),-28%,28µM*,?,-8%,3%
COc1ccccc1NC(=O)Nc1ccccc1C#N,-24%,1%,10%,12%,?
O=c1c2[nH]c3ccc(F)cc3c2ncn1CCN1CCN(Cc2ccccc2)CC1,0.32µM*,-7%,2%,3%,?
C/C(=N\NP(=S)(c1ccccc1)c1ccccc1)c1ccc(O)cc1O,16µM*,-3%,-18%,26%,9%
CC1CN=C(N(C(=S)Nc2ccccc2)c2cccc(C(F)(F)F)c2)S1 (centres undefined),-44%,-25%,-1%,1%,3%
Cc1nc2ccccn2c1C(=O)N/N=C/c1ccc([N+](=O)[O-])o1,-24%,14µM*,?,-21%,-8%
CC1=NC(Nc2nc(C)c3ccccc3n2)=NC(C)(C)C1,-48%,25µM*,5%,-5%,?
O=C(Cn1ncc(Cl)c(Cl)c1=O)NC1CCCCC1,-18%,25µM*,nt,-23%,7%
C#CCOCCOCCOCCNc1nc(N2CCN(C(=O)[C@H](CCC(=O)O)n3cc(C(N)[C@H](C)CC)nn3)CC2)nc(N2CCN(C(=O)[C@H](Cc3ccc(O)cc3)n3cc(C(N)[C@H](C)CC)nn3)CC2)n1 (some centres undefined),183%,50µM*,-4%,-12%,-6%
CCCN(CCC)C(=O)CC(c1ccccc1)c1ccco1 (centres undefined),52%,14µM*,-2%,5%,-13%
CS/C(=C\[N+](=O)[O-])Nc1ccc(F)cc1,nt,0.25µM*,0%,-25%,2%
Cc1ccc(C(=O)COC(=O)C(C)N2C(=O)C3C4CCC(C4)C3C2=O)cc1 (centres undefined),28%,2%,4%,5%,-6%
Cc1ccc(NC(=O)Cn2nc(C)c3ccccc3c2=O)cc1,-12%,0%,1%,-6%,?
CCOc1ccccc1-c1c2cc(O)c(=O)cc-2oc2cc(O)c(O)cc12,-55%,45µM*,6.3µM*,?,?
Cc1ccc2cc(C(c3nnnn3C(C)(C)C)N3CCCCCC3)c(=O)[nH]c2c1 (centres undefined),-3%,11µM*,-12%,-16%,-17%
COc1ccc(S(=O)(=O)N(C)CC(=O)NCCN2CCOCC2)cc1Cl,-8%,9%,1%,-10%,4%
COc1ccc2c(c1)CC1(CN2C)C(=O)NC(=O)N(CCc2ccccc2)C1=O (centres undefined),-37%,40µM*,7%,14%,-12%
O=C(CN1CCN(Cc2ccccc2)CC1)Nc1nnc(C(F)(F)F)s1,7%,-11%,-25%,-10%,?
Cc1ccnc2c(N3C(=O)C4C5C=CC(C5)C4(C)C3=O)cccc12 (centres undefined),7.1µM*,-2%,2%,-8%,?
N#CC1C(C#N)C2CCC1C1C2N1c1ccccc1 (centres undefined),nt,nt,nt,12%,nt
Cc1ccc(S(=O)(=O)Nc2cc3c(cc2NCc2ccccc2)n(C)c(=O)n3C)cc1,nt,0%,nt,nt,10%
SMILES,AmpC no deterg,Sm TGR block,Giardia FBPA inh,RE007 growth inh,AmpC inh detg
CCCCCC(=O)N/N=C/c1ccc([N+](=O)[O-])o1,-18%,40µM*,-10%,-22%,-3%
CS(=O)(=O)N1CCN(c2ccc(NC(=S)NC(=O)c3ccccc3[N+](=O)[O-])cc2)CC1,-25%,1%,-4%,-1%,-3%
Cc1ccc(OCC(=O)Nc2ccc(S(=O)(=O)N3CCOCC3)cc2)c(C)c1,49%,4%,-9%,19%,-9%
COc1ccc2[nH]c(=O)c(CN(C3CCCCC3)C(c3nnnn3Cc3ccco3)C(C)C)cc2c1 (centres undefined),-33%,13µM*,-17%,8%,-8%
CCN(CC(=O)NCc1ccc(F)cc1)C(=O)/C=C/c1cccs1,-12%,4%,11%,26%,-2%
CCOC(=O)c1c(C)c(C(=O)NCc2ccccn2)c(C)n1C,16%,-6%,10%,12%,5%
CSc1nnc(C)c(=O)n1COC(=O)c1ccc([N+](=O)[O-])cc1,-9%,?,4%,0%,-5%
Cc1cccc2cc(C(c3nnnn3C(C)(C)C)N3CCN(C(=O)c4ccco4)CC3)c(=O)[nH]c12 (centres undefined),-3%,-6%,-1%,-4%,-5%
COc1ccc(S(=O)(=O)N(C)c2ccc(C(=O)NCc3ccco3)cc2)cc1,-14%,-22%,nt,-10%,3%
COC(=O)CCS(=O)(=O)c1nc(-c2ccccc2)cc(C(F)(F)F)n1,-16%,8.9µM*,4%,-18%,?
COc1cccc(NC(=O)[C@@H]2CCCN2C(=O)[C@@H]2Cc3ccccc3CN2C(=O)OC(C)(C)C)c1,85%,-1%,nt,-2%,1%
O=C(NC1(C(F)(F)F)Oc2ccccc2O1)N1CCCC1,-5%,40µM*,-9%,8%,5%
COc1ccccc1NS(=O)(=O)c1ccc2nc(CCl)[nH]c2c1,-31%,35µM*,?,1%,-6%
C/C(=N\NC(=S)NCc1ccccc1)c1ccc2ccccc2c1,25µM*,-3%,6%,-4%,-1%
Cc1cc(C)nc(S/C=C/C(=O)c2ccc(F)cc2)n1,-8%,0.71µM*,2%,nt,-2%
Cc1cc2cc(CNC(=O)Nc3ccccc3)ccc2[nH]1,22µM*,-15%,-10%,-8%,-4%
COc1ccc(Br)cc1CNc1ccc(O)cc1,28µM*,28µM*,16µM*,?,?
N#Cc1c(-c2ccco2)c2c([nH]c1=S)CCCC2,-42%,2.8µM*,?,8%,-1%
CCOC(=O)C1(C)CCCN1C(=O)c1ccc(OC)cc1 (centres undefined),nt,nt,nt,0%,nt
